# Experimental data published in the supplement of paper PMC8728848.
# This excerpt belongs to a sample that is enriched for the strongest signals.
# B1: Flo1 (Saccharomyces cerevisiae), P32768 (protein)
# chain: SGATEACLPAGQRKSGMNINFYQYSLKDSSTYSNAAYMAYGYASKTKLGSVGGQTDISIDYNIPCVSSSGTFPCPQEDSYGNWGCKGMGACSNSQGIAYWSTDLFGFYTTPTNVTLEMTGYFLPPQTGSYTFKFATVDDSAILSVGGATAFNCCAQQQPPITSTNFTIDGIKPWGGSLPPNIEGTVYMYAGYYYPMKVVYSNAVSWGTLPISVTLPDGTTVSDDFEGYVYSFDDDLSQSNCTVPDPSNY
# Experiments:
# Assay in all cases: glycan array binding signal (z-score within array); higher = stronger binding
# Conditions in all cases: glycan notation: IUPAC condensed, linker removed
# Gal3S(b1-4)GlcNAc6S = biological target: Gal3S(b1-4)GlcNAc6S
# Procedure, shortened: (§1)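 Negative Z-scores can be read as non-binding. The Z-score is calculated within each array and then averaged across arrays of one protein sequence at different concentrations or buffers and across linkers. Arrays, 3228 in all, were curated from the Consortium for Functional Glycomics database and kept only where the protein sequence was available.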
# [1] = biological target: Gal3S(b1-4)[Fuc(a1-3)]GlcNAc
# Procedure, shortened: as §1
# [2] = biological target: Gal3S(b1-4)[Fuc(a1-3)]GlcNAc6S
# Procedure, shortened: as §1
# Gal6S(b1-4)GlcNAc6S = biological target: Gal6S(b1-4)GlcNAc6S
# Procedure, shortened: as §1
# GalNAc(b1-4)Gal(b1-4)Glc = biological target: GalNAc(b1-4)Gal(b1-4)Glc
# Procedure, shortened: as §1
# GalNAc3S(b1-4)GlcNAc = biological target: GalNAc3S(b1-4)GlcNAc
# Procedure, shortened: as §1
# GalNAc4S6S(b1-4)GlcNAc = biological target: GalNAc4S6S(b1-4)GlcNAc
# Procedure, shortened: as §1
# [3] = biological target: GlcNAc(a1-4)Gal(b1-4)GlcNAc(b1-3)Gal(b1-4)[Fuc(a1-3)]GlcNAc(b1-3)Gal(b1-4)[Fuc(a1-3)]GlcNAc
# Procedure, shortened: as §1
# [4] = biological target: GlcNAc(a1-6)Gal(b1-4)GlcNAc
# Procedure, shortened: as §1
# [5] = biological target: GlcNAc(b1-2)Man(a1-3)[GlcNAc(b1-4)][GlcNAc(b1-2)Man(a1-6)]Man(b1-4)GlcNAc(b1-4)[Fuc(a1-6)]GlcNAc
# Procedure, shortened: as §1
# [6] = biological target: GlcNAc(b1-3)Gal(b1-4)GlcNAc(b1-3)Gal(b1-4)GlcNAc(b1-3)Gal(b1-4)GlcNAc(b1-3)Gal(b1-4)GlcNAc(b1-2)Man(a1-3)[GlcNAc(b1-3)Gal(b1-4)GlcNAc(b1-3)Gal(b1-4)GlcNAc(b1-3)Gal(b1-4)GlcNAc(b1-3)Gal(b1-4)GlcNAc(b1-2)Man(a1-6)]Man(b1-4)GlcNAc(b1-4)[Fuc(a1-6)]GlcNAc
# Procedure, shortened: as §1
# [7] = biological target: GlcNAc(b1-3)Gal(b1-4)GlcNAc(b1-6)[Gal(b1-3)]GalNAc
# Procedure, shortened: as §1
# [8] = biological target: GlcNAc(b1-3)Gal(b1-4)GlcNAc(b1-6)[GlcNAc(b1-3)]Gal(b1-4)GlcNAc
# Procedure, shortened: as §1
# [9] = biological target: GlcNAc(b1-4)[GlcNAc(b1-6)]GalNAc
# Procedure, shortened: as §1
# [10] = biological target: Man(a1-2)Man(a1-2)Man(a1-3)Man
# Procedure, shortened: as §1
# Man(b1-4)GlcNAc = biological target: Man(b1-4)GlcNAc
# Procedure, shortened: as §1
# [11] = biological target: Neu5Ac(a2-3)Gal(b1-3)GalNAc(b1-3)Gal(a1-4)Gal(b1-4)Glc
# Procedure, shortened: as §1
# [12] = biological target: Neu5Ac(a2-3)Gal(b1-3)[Fuc(a1-4)]GlcNAc(b1-3)Gal(b1-3)[Fuc(a1-4)]GlcNAc
# Procedure, shortened: as §1
# [13] = biological target: Neu5Ac(a2-3)Gal(b1-4)GlcNAc(b1-2)[Neu5Ac(a2-3)Gal(b1-4)GlcNAc(b1-4)]Man(a1-3)[GlcNAc(b1-4)][Neu5Ac(a2-3)Gal(b1-4)GlcNAc(b1-4)Man(a1-6)]Man(b1-4)GlcNAc(b1-4)GlcNAc
# Procedure, shortened: as §1
# [14] = biological target: Neu5Ac(a2-3)[GalNAc(b1-4)]Gal(b1-4)GlcNAc
# Procedure, shortened: as §1
# [15] = biological target: Neu5Ac(a2-6)Gal(b1-4)GlcNAc(b1-3)GalNAc
# Procedure, shortened: as §1
# [16] = biological target: Neu5Ac(a2-6)GlcNAc(b1-4)GlcNAc
# Procedure, shortened: as §1
# [17] = biological target: Neu5Ac(a2-8)Neu5Ac(a2-3)Gal(b1-3)GalNAc(b1-4)[Neu5Ac(a2-3)]Gal(b1-4)Glc
# Procedure, shortened: as §1
# [18] = biological target: Neu5Gc(a2-6)Gal(b1-4)GlcNAc
# Procedure, shortened: as §1
binder,measurement,setting,value
B1,glycan array binding signal (z-score),Gal3S(b1-4)GlcNAc6S,-0.289
same,glycan array binding signal (z-score),[1],-0.778
same,glycan array binding signal (z-score),[2],-0.547
same,glycan array binding signal (z-score),Gal6S(b1-4)GlcNAc6S,-0.216
same,glycan array binding signal (z-score),GalNAc(b1-4)Gal(b1-4)Glc,3.53
same,glycan array binding signal (z-score),GalNAc3S(b1-4)GlcNAc,-0.358
same,glycan array binding signal (z-score),GalNAc4S6S(b1-4)GlcNAc,3.28
same,glycan array binding signal (z-score),[3],2.23
same,glycan array binding signal (z-score),[4],-0.009
same,glycan array binding signal (z-score),[5],0.011
same,glycan array binding signal (z-score),[6],-0.202
same,glycan array binding signal (z-score),[7],-0.618
same,glycan array binding signal (z-score),[8],-2.82
same,glycan array binding signal (z-score),[9],-0.024
same,glycan array binding signal (z-score),[10],0.403
same,glycan array binding signal (z-score),Man(b1-4)GlcNAc,-0.306
same,glycan array binding signal (z-score),[11],-0.211
same,glycan array binding signal (z-score),[12],0.24
same,glycan array binding signal (z-score),[13],0.143
same,glycan array binding signal (z-score),[14],0.215
same,glycan array binding signal (z-score),[15],0.748
same,glycan array binding signal (z-score),[16],-0.394
same,glycan array binding signal (z-score),[17],1.62
same,glycan array binding signal (z-score),[18],-0.199
